In PubChem BioAssay (Tox21):
“And” between values parts separate entries of the source, which are not always exact repeats. Equal values may be shown once. Inconclusive results are not listed. A call without a number means that no potency is given here. Where a structure was tested more than once in an assay, its records may differ in their call. The source made the active and inactive calls. Unless noted, calls come from the whole dose curve; as a rule, active = well fitted curve in the direction sought with a large enough effect in the repeat runs; inconclusive = weak or mixed curves; inactive = no such curve, though single readings can be large; an effect the other way counts as inactive or inconclusive.

What was measured:
[1] = biological target: Thyrotropin-releasing hormone receptor (Homo sapiens) (UniProt P34981); test: qHTS assay to identify small molecule agonists of the thyrotropin-releasing hormone receptor (TRHR) signaling pathway (AID 1346891; calls by dose curve; note: series mostly up to about 58 µM)
Procedure, shortened: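 Screening of agonists relied on calcium signalling in HEK293 cells expressing human TRHR: dye loading 2 h at 37 °C preceded compound addition and a 3-min fluorescence time course.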

[2] = Human pregnane X receptor (PXR) small molecule agonists, qHTS cell viability counter screen (AID 1346977); note: nearly all actives have a fitted effect of over 50% in size; note: potency is the fitted concentration of half-maximal effect
Procedure, shortened: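 Tox21 qHTS format; PXR-Luc HepG2, 2,000/well, charcoal-stripped FBS 5%. Cpd exposure 24hr. Read: CellTiter-Fluor fluorescence, multiplexed with luciferase.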

[3] = Caspase-3/7 induction in HepG2 cells by small molecules, qHTS assay (AID 1346978); note: nearly all actives have a fitted effect of over 15% in size; note: potency is the fitted concentration of half-maximal effect
Procedure, shortened: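 Wild-type HepG2 cells, 2,000/well, settled 5 hr at 37 C and 5% CO2, then compound-treated for 17 hr; caspase-3/7 activity read by luminescent Caspase-Glo 3/7 after 30 min at room temperature.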

[4] = Caspase-3/7 induction in CHO-K1 cells by small molecules, qHTS cell viability counter screen (AID 1346979); note: nearly all actives have a fitted effect of over 35% in size; note: potency is the fitted concentration of half-maximal effect
Procedure, shortened: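 CellTiter-Fluor viability check, qHTS format: wild-type CHO-K1, 16hr compound treatment, 1hr reagent incubation, fluorescence read.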

[5] = Caspase-3/7 induction in CHO-K1 cells by small molecules, qHTS assay (AID 1346980); note: nearly all actives have a fitted effect of over 15% in size; note: potency is the fitted concentration of half-maximal effect
Procedure, shortened: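 Wild-type CHO-K1 cells exposed to compounds for 17hr at 37 C, 5% CO2. Caspase-3/7 activity then measured by Caspase-Glo 3/7 luminescence after 30min at room temperature.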

[6] = Caspase-3/7 induction in HepG2 cells by small molecules, qHTS cell viability counter screen (AID 1346981); note: nearly all actives have a fitted effect of over 30% in size; note: potency is the fitted concentration of half-maximal effect
Procedure, shortened: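 Wild-type HepG2 cells (2,000/well) were allowed to settle for 5 hr at 37 C, 5% CO2, then dosed with compounds in DMSO by pin transfer. After 16 hr at 37 C, CellTiter-Fluor was added and fluorescence read 1 hr later.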

[7] = biological target: Nuclear receptor subfamily 1 group I member 2 (Rattus norvegicus) (UniProt Q9R1A7); test: Rat pregnane X receptor (rPXR) activation by small molecules, qHTS assay (AID 1346983); conditions: rPXR luciferase reporter cells, One-Glo luminescence, 24 h; max activation: stronger effect = higher value; note: nearly all actives have a fitted effect of over 20% in size; note: potency is the fitted concentration of half-maximal effect
Procedure, shortened: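 Cell-based rPXR activation assay: rPXR cells, 2,000 per well, rested 5hr at 37 C, then exposed to compounds in DMSO for 24 hr at 37 C. Luciferase activity read by One-Glo luminescence after 30 min at room temperature.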

[8] = biological target: Nuclear receptor subfamily 1 group I member 2 (Homo sapiens) (UniProt O75469); test: CYP3A4 induction through human pregnane X receptor (PXR) by small molecules, qHTS assay (AID 1346984); note: nearly all actives have a fitted effect of over 40% in size; note: potency is the fitted concentration of half-maximal effect
Procedure, shortened: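 DPX-2 cells (HepG2 co-transfected with PXR and CYP3A4 promoter-luciferase) treated with compounds 24 h at 37C; luciferin-IPA CYP3A4 substrate 3uM final added for 3 h, then One-Glo; luminescence read. qHTS format.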

[9] = biological target: Nuclear receptor subfamily 1 group I member 2 (Homo sapiens) (UniProt O75469); test: Human pregnane X receptor (PXR) activation by small molecules, qHTS assay (AID 1346985); note: nearly all actives have a fitted effect of over 40% in size
Procedure, shortened: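 DPX-2 cells (HepG2 co-transfected with a PXR response element and a CYP3A4-promoter luciferase construct) were seeded at 2,000 per well, rested 5 hr at 37C, then exposed to DMSO-dissolved compounds for 24 hr. Activation was read as luciferase luminescence.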

[10] = biological target: Nuclear receptor subfamily 1 group I member 2 (Homo sapiens) (UniProt O75469); test: Human pregnane X receptor (PXR) small molecule agonists, qHTS assay (AID 1346982); note: nearly all actives have a fitted effect of over 35% in size; note: potency is the fitted concentration of half-maximal effect
Procedure, shortened: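 PXR-Luc HepG2 cells (CYP3A4 promoter-driven luciferase) were seeded in medium with 5% charcoal-stripped FBS, left 5 hr at 37 C, then exposed to compounds in DMSO for 24 hr. Luminescence was read after ONE-Glo addition.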

Chain of Nuclear receptor subfamily 1 group I member 2 (Homo sapiens) (O75469 whole entry, looked up): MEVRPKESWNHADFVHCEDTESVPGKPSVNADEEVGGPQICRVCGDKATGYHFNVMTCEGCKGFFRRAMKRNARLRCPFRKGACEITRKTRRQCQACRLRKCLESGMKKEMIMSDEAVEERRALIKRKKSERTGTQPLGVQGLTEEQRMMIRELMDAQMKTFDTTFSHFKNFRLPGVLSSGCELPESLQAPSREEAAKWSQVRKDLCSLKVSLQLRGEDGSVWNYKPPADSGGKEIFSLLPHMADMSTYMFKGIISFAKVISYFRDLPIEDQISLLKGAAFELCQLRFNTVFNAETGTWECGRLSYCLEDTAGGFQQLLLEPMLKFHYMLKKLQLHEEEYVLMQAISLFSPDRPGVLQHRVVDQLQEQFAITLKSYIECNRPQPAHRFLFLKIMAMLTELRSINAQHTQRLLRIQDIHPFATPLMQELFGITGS
Chain of Nuclear receptor subfamily 1 group I member 2 (Rattus norvegicus) (Q9R1A7 whole entry, looked up): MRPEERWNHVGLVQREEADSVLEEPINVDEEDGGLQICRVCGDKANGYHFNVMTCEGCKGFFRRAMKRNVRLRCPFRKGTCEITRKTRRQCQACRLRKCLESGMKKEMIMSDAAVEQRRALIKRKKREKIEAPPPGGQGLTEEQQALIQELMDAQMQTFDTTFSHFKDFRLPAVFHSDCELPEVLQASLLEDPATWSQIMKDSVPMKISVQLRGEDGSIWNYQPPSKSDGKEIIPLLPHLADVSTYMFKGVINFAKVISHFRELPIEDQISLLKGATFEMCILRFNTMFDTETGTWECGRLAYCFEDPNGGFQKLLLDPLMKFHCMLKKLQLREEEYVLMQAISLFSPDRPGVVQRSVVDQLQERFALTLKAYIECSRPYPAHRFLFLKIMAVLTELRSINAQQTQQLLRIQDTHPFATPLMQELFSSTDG
Chain of Thyrotropin-releasing hormone receptor (Homo sapiens) (P34981 whole entry, looked up): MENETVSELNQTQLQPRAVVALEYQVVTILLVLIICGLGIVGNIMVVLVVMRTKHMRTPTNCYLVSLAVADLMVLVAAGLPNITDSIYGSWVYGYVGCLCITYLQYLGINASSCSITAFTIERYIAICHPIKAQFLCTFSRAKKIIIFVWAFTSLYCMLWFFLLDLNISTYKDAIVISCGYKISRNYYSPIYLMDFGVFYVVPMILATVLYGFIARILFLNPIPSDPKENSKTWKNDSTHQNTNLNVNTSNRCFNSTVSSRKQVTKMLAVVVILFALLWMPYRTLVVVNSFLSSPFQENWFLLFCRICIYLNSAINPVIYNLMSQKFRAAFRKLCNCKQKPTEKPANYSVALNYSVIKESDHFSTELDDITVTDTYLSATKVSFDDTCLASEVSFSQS

Row | Structure (SMILES) | Potency [1] | Potency [2] | Potency [3] | Potency [4] | Potency [5] | Potency [6] | max activation [7] | Potency [8] | Potency [9] | Potency [10] | Potency [7]
1 | CCOC(=O)OC(C)OC(=O)[C@@H]1N2C(=O)[C@@H](NC(=O)[C@H](N)c3ccccc3)[C@H]2SC1(C)C (stereo partly specified) | inactive | inactive | inactive | inactive | inactive | inactive | 0.482% (inactive) |  |  |  | 
2 | O=C1C(=O)c2ccccc2C(O)=C1C1CCC(c2ccc(Cl)cc2)CC1 (stereo unspecified) | inactive | 11.9 µM (active) | inactive | 16.8 µM (active) | inactive |  | 0.127% (inactive) | 2.51 µM (active) | inactive |  | 
3 | CC(C)(C)CC(=O)OCC(=O)[C@@]1(O)CC[C@H]2[C@@H]3CCC4=CC(=O)C=C[C@]4(C)[C@H]3[C@@H](O)C[C@@]21C | inactive | inactive | inactive |  | inactive | inactive |  |  |  |  | 
4 | CC(CN(C)C)C(C)(O)Cc1ccc(Cl)cc1 (stereo unspecified) | inactive | inactive | inactive | inactive | inactive | inactive | -1.26% (inactive) |  | inactive | inactive | 
5 | CCOC(=O)c1ccc(C#Cc2ccc3c(c2)C(C)(C)CCS3)nc1 | inactive | inactive | inactive | inactive | inactive | inactive |  | inactive | inactive | 33.5 µM (active) | 10 µM (active)
6 | CC1(C)[C@@H](OC(=O)CCC(=O)O)CC[C@]2(C)[C@H]3C(=O)C=C4[C@@H]5C[C@@](C)(C(=O)O)CC[C@]5(C)CC[C@@]4(C)[C@]3(C)CC[C@@H]12 | inactive | inactive | inactive | inactive | inactive | inactive | -0.478% (inactive) |  |  |  | 
7 | Oc1c(I)cc(I)c2cccnc12 | inactive | inactive | inactive |  | inactive | inactive |  |  |  |  | 
8 | CN1C(=O)OC(C)(C)C1=O | inactive | inactive | inactive | inactive | inactive | inactive | -2.55% (inactive) | inactive | inactive | 37.9 µM (active) | 
9 | C=CC(=O)OCC1CC2CC1C1CCC(COC(=O)C=C)C21 (stereo unspecified) | inactive | inactive | inactive | 48.6 µM (active) |  | inactive |  |  |  | 34.4 µM (active) | 
10 | C[C@@H]1CC(=O)NN=C1c1ccc(NN=C(C#N)C#N)cc1 | inactive | 16.8 µM (active) and 21.1 µM (active) | 29.8 µM (active) | 11.9 µM (active) | inactive and 13.3 µM (active) | 18.8 µM (active) and 23.7 µM (active) |  | inactive | inactive | 11.9 µM (active) and 21.1 µM (active) | 14.1 µM (active)
11 | C[C@]12CC[C@@H]3c4ccc(O)cc4CC[C@H]3[C@@H]1CC[C@@H]2OC(=O)CCC1CCCC1 | inactive | inactive | 61.1 µM (active) | 54.5 µM (active) and 29.8 µM (active) | 43.3 µM (active) | inactive | 4.34% (inactive) and -0.252% (inactive) | inactive |  | 21.7 µM (active) and 23.7 µM (active) | 
